The text below walks through data of PubChem BioAssay.

Assay [1] is described as follows: anti-His antibody binders, primary screen, artefact control for SMM control protein annotation, biochemical, small-molecule microarray, 635 nm fluorescence (AID 1128).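 Further: score merges feature fluorescence with signal-to-noise for each printed compound spot.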 The following applies: anti-His Alexa647 antibody binding, higher = more signal.
For assay [2], the system named is Human papillomavirus type 1a E7 protein (residues 1-88). The assay can be described thus: HPV1a E7 small-molecule binders, primary screen, biochemical, small-molecule microarray, residues 1-88, 635 nm (AID 1129). The following applies: small-molecule microarray binding, fluorescence 635 nm; higher = more signal.
In assay [3] the target is Focal adhesion kinase 1 (Homo sapiens) (UniProt Q05397). The assay can be described thus: small-molecule microarray binders of FAK, primary screen, biochemical, 635/667 nm fluorescence, BSA, DTT (AID 1130).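 Further: composite of spot emission at 667 nm and signal to noise over triplicate slides.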 Conditions: PTK2 binding, 635 nm fluorescence, higher = more signal.
For assay [4], the system named is Fibrinogen (Alexa647-labelled). The assay can be described thus: fibrinogen binders on compound microarrays, profiling panel, artefact control for SMM control-protein annotation, biochemical, small-molecule microarray, 635/667 nm fluorescence (AID 1131).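 Further: z-score merges 667 nm fluorescence with per-spot signal-to-noise over triplicate slides.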 Conditions: fibrinogen-A647 binding fluorescence, higher = more signal.
Assay [5] has as its target Follistatin (Homo sapiens) (UniProt P19883). The assay can be described thus: follistatin binders on small-molecule microarrays, primary screen, biochemical, small-molecule microarray, 635/667 nm fluorescence (AID 1132). The following applies: FST binding, 635 nm fluorescence, higher = more signal.
In assay [6] the target is Fibroblast growth factor 2 (Homo sapiens) (UniProt P09038). The assay is described as follows: FGF2 binders on small-molecule microarrays, primary screen, biochemical, small-molecule microarray, 635/667 nm fluorescence (AID 1133). The following applies: small-molecule microarray binding, FGF2, fluorescence 635/667; higher = more signal.
The nature of assay [7]: mitochondrial membrane potential change in A549 cells, profiling panel, cell-based, JC-1 fluorescence, basal, 24 h, 100 nL (AID 1138).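 Further: A549 lung adenocarcinoma cells under basal conditions with no added stimulus; test concentration not given here.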 Conditions: higher = more signal.
The test system of a further assay is Lefty1. The assay can be described thus: Lefty1 binders on small-molecule microarrays, primary screen, biochemical, small-molecule microarray, 635/667 nm fluorescence (AID 1139). The following applies: small-molecule microarray binding, fluorescence 635/667; higher = more signal.
Assay [8] has as its system wheat germ agglutinin (Triticum aestivum), Alexa647-labelled. The assay can be described thus: wheat germ agglutinin binders on compound microarrays, profiling panel, artefact control for SMM control-protein annotation, biochemical, small-molecule microarray, 635/667 nm fluorescence (AID 1140).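 Further: score merges 667 nm feature emission with signal to noise over triplicate slides.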 The following applies: WGA-A647 binding, 635 nm fluorescence, higher = more signal.

Assay [9] deals with Luciferin 4-monooxygenase (Photinus pyralis) (UniProt P08659). The assay can be described thus: firefly luciferase enzyme inhibitors, primary screen, biochemical, luminescence, purified enzyme, 2006 set (AID 1141).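 Further: cell-free assay with purified firefly luciferase at 100 ng per well in PBS; test concentration not given here.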 The following applies: SteadyGlo luminescence, 30 min, higher = more signal, called active from +8 up or from −8 down.

Structures are written as SMILES. The source made the active and inactive calls.

Sequence of Follistatin (Homo sapiens) (P19883 whole entry, looked up): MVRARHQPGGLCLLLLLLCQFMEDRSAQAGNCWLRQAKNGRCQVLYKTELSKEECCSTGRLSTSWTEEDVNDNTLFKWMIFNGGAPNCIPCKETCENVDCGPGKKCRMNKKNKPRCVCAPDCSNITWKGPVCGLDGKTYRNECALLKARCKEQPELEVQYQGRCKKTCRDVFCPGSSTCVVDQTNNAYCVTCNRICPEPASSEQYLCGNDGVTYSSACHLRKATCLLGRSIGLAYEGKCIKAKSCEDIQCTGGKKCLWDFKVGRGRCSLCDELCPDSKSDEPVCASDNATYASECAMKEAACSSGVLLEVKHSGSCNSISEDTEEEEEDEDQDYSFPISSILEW
Sequence of Fibroblast growth factor 2 (Homo sapiens) (P09038 whole entry, looked up): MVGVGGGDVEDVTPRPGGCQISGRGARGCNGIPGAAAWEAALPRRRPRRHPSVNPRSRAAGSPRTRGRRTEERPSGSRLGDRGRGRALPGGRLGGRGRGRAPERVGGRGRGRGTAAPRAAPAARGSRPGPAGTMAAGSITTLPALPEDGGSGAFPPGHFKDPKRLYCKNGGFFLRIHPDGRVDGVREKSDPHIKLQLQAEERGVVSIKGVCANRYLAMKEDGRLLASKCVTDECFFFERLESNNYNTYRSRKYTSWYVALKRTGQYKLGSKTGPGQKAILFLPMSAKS
Sequence of Luciferin 4-monooxygenase (Photinus pyralis) (P08659 whole entry, looked up): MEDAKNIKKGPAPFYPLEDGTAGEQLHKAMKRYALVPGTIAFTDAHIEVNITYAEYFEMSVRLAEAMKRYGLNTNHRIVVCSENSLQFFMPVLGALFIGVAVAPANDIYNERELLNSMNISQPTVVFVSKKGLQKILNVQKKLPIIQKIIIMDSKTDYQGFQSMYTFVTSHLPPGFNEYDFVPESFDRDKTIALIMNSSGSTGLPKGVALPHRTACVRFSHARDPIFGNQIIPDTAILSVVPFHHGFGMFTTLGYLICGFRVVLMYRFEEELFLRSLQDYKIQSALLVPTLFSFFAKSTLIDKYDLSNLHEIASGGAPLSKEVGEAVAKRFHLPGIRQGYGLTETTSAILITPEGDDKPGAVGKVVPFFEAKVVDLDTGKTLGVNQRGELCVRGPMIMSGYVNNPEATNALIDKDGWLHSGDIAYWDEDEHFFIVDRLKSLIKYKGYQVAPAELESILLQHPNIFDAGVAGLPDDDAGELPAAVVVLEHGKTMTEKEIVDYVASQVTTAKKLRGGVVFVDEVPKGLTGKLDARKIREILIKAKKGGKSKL
Sequence of Focal adhesion kinase 1 (Homo sapiens) (Q05397 whole entry, looked up): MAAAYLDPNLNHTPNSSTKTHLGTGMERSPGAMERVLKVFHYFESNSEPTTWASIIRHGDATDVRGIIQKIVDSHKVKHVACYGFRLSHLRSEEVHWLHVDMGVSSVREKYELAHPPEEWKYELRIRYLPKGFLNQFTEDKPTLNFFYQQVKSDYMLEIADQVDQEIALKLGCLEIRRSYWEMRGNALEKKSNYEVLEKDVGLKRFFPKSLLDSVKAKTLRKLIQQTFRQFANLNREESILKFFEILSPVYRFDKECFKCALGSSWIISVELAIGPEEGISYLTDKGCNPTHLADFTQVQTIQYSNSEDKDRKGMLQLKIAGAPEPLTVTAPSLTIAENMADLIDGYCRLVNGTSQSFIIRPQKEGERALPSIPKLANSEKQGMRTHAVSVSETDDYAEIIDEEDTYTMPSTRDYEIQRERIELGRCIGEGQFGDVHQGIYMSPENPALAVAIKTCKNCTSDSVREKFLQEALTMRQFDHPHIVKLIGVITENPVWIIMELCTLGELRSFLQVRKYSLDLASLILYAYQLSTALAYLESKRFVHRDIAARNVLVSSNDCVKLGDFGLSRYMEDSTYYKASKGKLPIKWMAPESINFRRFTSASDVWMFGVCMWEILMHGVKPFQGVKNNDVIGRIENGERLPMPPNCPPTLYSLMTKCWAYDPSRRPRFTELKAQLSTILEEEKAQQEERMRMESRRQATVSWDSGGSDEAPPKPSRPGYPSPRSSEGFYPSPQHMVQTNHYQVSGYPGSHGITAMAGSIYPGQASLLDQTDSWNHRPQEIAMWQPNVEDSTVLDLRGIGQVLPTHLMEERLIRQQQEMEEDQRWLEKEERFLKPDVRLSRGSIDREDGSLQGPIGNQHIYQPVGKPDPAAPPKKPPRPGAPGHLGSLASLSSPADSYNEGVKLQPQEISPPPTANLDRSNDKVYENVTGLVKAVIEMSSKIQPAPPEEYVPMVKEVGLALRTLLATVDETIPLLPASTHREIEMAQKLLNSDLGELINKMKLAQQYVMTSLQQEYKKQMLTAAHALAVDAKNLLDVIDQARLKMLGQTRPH

On to `O=C(CS)NCCCCCCNC(=O)[C@@H]1C[C@@H]2C(=O)NCC(=O)N2[C@@H]1c1ccc(O)cc1`, for which the composite z-score in [1] is 2.52; in assay [2], -0.41; in [3], 0.0509; in [4], -0.975; in assay [5], 0.526; in assay [6], 1.18. Besides, the composite z-score is -0.628 with Lefty1 and -0.498 in [8]. In addition, the z-score in [7] was 0.601; in assay [9], -1.38 (inactive).

In the case of `O=C1N(CCS(=O)(=O)c2ccccc2)Cc2ccccc2[C@@H]2OC(c3ccc(OCCCO)cc3)=N[C@]12CCS(=O)(=O)c1ccccc1`, the composite z-score stood at 0.519 in assay [1]; 1.27 in [2]; 1.2 in assay [3]; 0.645 in assay [4]; 1.41 in [5]; 1.7 in [6]. Besides, the values for the composite z-score (with Lefty1; in assay [8]) were 0.783 and 0.817, respectively. The z-score in [7] was -1.19; in assay [9], -2.08 (inactive).

With `COC(=O)[C@@]1(Cc2ccc(F)cc2)[C@H]2c3cc(C(=O)N(C)C)n(Cc4c(CO)[nH]cc(C)c4=O)c3C[C@H]2CN1C(=O)c1ccccc1`, the composite z-score in assay [1] is 0.394; in assay [2], 0.453; in assay [3], 0.0551; in assay [4], -0.466; in [5], -0.198; in assay [6], -0.197. Further, the composite z-score in the assay on Lefty1 was -0.0191; in assay [8] it was 0.406. Further, the z-score in assay [7] is 0.932; in [9] it was 0.593 (inactive).

As for `COC(=O)C(CC#Cc1ccc2c(c1)[C@]1(C(=O)N2)[C@H](c2ccc(OCCO)cc2)N2[C@H](c3ccccc3)[C@H](c3ccccc3)OC(=O)[C@H]2[C@@H]1C(=O)N1CCN(c2ncccn2)CC1)C(=O)OC`, the composite z-score in assay [1] is 1.92; in assay [2], 1.21; in assay [3] it was -0.528; in [4] it was 0.993; in [5], 1.37; in assay [6], 1.35. In addition, the composite z-score in the assay on Lefty1 was found to be 0.857; in assay [8] it was 1.04. The z-score was -1.56 in [7] and -0.195 (inactive) in assay [9].

On to `O=C(N1CCOCC1)[C@@]1(CCS(=O)(=O)c2ccccc2)N=C(c2ccc(OCCCO)cc2)O[C@H]1c1ccccc1`, for which the composite z-score came to 3.23 in [1]; 1.25 in assay [2]; 0.919 in assay [3]; 1 in [4]; 1.25 in assay [5]; 0.162 in [6]. The composite z-score is -0.415 in the assay on Lefty1 and 1.29 in [8]. In addition, the z-score in assay [7] is 0.584; in assay [9], -0.0763 (inactive).

For the compound `O=C(O)[C@@H]1C[C@@H]2C(=O)N3CCC[C@H]3C(=O)N2[C@@H]1c1cccc(OCCO)c1`, the composite z-score was 3.41 in assay [1]; 1.31 in assay [2]; 2.47 in assay [3]; 0.977 in [4]; 1.41 in assay [5]; 1.4 in assay [6]. Besides, the values for the composite z-score (in the assay with Lefty1; in [8]) were 1.7 and 1.69, respectively. Besides, the results for the z-score in assay [7] and in assay [9] were 0.729 and -0.485 (inactive), respectively.

Take `CC1CC/C=C\[C@H]2OC34C=CCN(CCN5CCOCC5)C(=O)[C@H]3N(C(C)CO)C(=O)[C@@H]4C2C(=O)O1` (stereo not given in full): the composite z-score is -0.172 in assay [1]; -1.04 in [2]; -0.421 in assay [3]; -1.99 in [4]; 0.446 in [5]; -0.439 in assay [6]. Also, the values for the composite z-score (in the assay on Lefty1; in assay [8]) were 0.582 and -0.928, respectively. Also, the z-score in [7] was 0.224; in assay [9] it was -1.39 (inactive).

Turning to `COCCOC(=O)N1C(=O)[C@@]2(c3cc(C#CC4=CCCCC4)ccc31)[C@H](c1ccc(O)cc1)N1[C@H](c3ccccc3)[C@H](c3ccccc3)OC(=O)[C@H]1[C@@H]2C(=O)NC[C@H](O)c1ccccc1`, the composite z-score in [1] is 1.13; in [2], 1.22; in [3] it was 0.26; in [4] it was 0.813; in assay [5], 1.22; in assay [6], 0.685. Also, the composite z-score came to 0.858 with Lefty1 and 0.781 in assay [8]. The figures for the z-score in [7] and in [9] were -1.14 and -1.08 (inactive), respectively.

As to `Cc1ccc([C@H]2C(C(=O)O)=C[C@@H](C(C)(C)C)N2S(=O)(=O)c2ccc(C)cc2)cc1`, the composite z-score in assay [1] is 1.28; in assay [2] it was 1.24; in assay [3] it was 0.664; in assay [4], 0.999; in assay [5], 0.802; in assay [6] it was 0.557. Moreover, the composite z-score in the assay with Lefty1 stood at 0.367; in assay [8], 1.3. Further, the figures for the z-score in assay [7] and in assay [9] were -0.918 and 1.48 (inactive), respectively.

As to `[N-]=[N+]=Nc1ccccc1C[C@@]1(C(=O)O)N=C(c2ccc(OCCCO)cc2)O[C@@H]1c1ccccc1N=[N+]=[N-]`, the composite z-score was 2.68 in assay [1]; 1.25 in assay [2]; 0.968 in assay [3]; 0.963 in assay [4]; 0.46 in assay [5]; -0.606 in [6]. Besides, the composite z-score was -0.817 with Lefty1 and 1.44 in assay [8]. The figures for the z-score in [7] and in assay [9] were 0.125 and -5.43 (inactive), respectively.

With `C=CCC(OC(C)=O)[C@@H]1[C@@H](N(Cc2ccc(-c3ccccc3)cc2)C(=O)c2ccc(C)cc2)c2cc(OCCCO)ccc2N1C(=O)Cc1ccc2ccccc2c1` (stereo not given in full), the composite z-score is 0.0102 in assay [1]; -0.823 in assay [2]; -0.0958 in assay [3]; 0.0701 in assay [4]; 0.37 in [5]; -0.154 in assay [6]. Further, the results for the composite z-score (in the assay on Lefty1; in assay [8]) were 0.293 and 0.0607, respectively. In addition, the figures for the z-score in assay [7] and in assay [9] were 3.13 and -2.19 (inactive), respectively.

Turning to `COCCCNC(=O)[C@@]1(Sc2ccc(C)cc2)CC(=O)N(Cc2ccccc2Cl)[C@@H]1c1ccc(CO)cc1I`, the composite z-score in assay [1] was 1.32; in assay [2], -0.943; in assay [3], 0.345; in [4] it was -1.49; in assay [5], -0.242; in assay [6], -0.765. Also, the composite z-score in the assay with Lefty1 is -0.959; in [8], -0.691. Further, the values for the z-score in assay [7] and in assay [9] were 0.919 and -0.181 (inactive), respectively.
